Among the test systems are DU-145 prostate; K-562 leukemia; MALME-3M melanoma; MDA-MB-231 breast; RXF 393 renal; SF-268 CNS; SF-295 CNS; SF-539 CNS; UACC-257 melanoma; HCT-15 colon; HT29 colon; SNB-75 CNS; SNB-19 CNS; U251 CNS; PC-3 prostate; SK-MEL-5 melanoma; UACC-62 melanoma; LOX IMVI melanoma; SK-MEL-28 melanoma; M14 melanoma.
What all share (assay): NCI-60 one-dose screen, 48 h (100 = growth as untreated, 0 = no growth, -100 = all killed)
What all share (details): 10 µM unless noted

Compounds without any hit were thinned out: in the full panel of roughly 83,000, 20% have a hit.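 Interpretation: 100, growth as untreated; towards 0, rising growth inhibition; 0, no net growth; 0 to -100, cell death. Compounds scoring below 10 were considered active.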 Values without a mark were called inactive. Active and inactive are the calls of the source.

Consider `C=C(C)[C@@H]1CC[C@]2(C)[C@H](CC[C@@H]3[C@@H]([C@@](C)(O)CCC=C(C)C)CC[C@]32C)[C@@]1(C)CCC(=O)N1CCN(C)CC1`, for which the growth in the experiment on DU-145 prostate was -80% [100 µM] (active); in the experiment on K-562 leukemia, 1.77% [100 µM] (active); in the experiment with MALME-3M melanoma it was -89.6% [100 µM] (active); in the experiment on MDA-MB-231 breast, -95.8% [100 µM] (active); with RXF 393 renal it was -93.7% [100 µM] (active); with SF-268 CNS, -79.4% [100 µM] (active). Moreover, the growth was -88.7% [100 µM] (active) with SF-295 CNS; -94% [100 µM] (active) in the experiment on SF-539 CNS; -59.9% [100 µM] (active) in the experiment with UACC-257 melanoma; -92.8% [100 µM] (active) with HCT-15 colon; -70.8% [100 µM] (active) in the experiment on HT29 colon; -92.5% [100 µM] (active) in the experiment with SNB-75 CNS. The growth with SNB-19 CNS was -95.3% [100 µM] (active); with U251 CNS, -78.6% [100 µM] (active); in the experiment on PC-3 prostate, -61.8% [100 µM] (active); in the experiment on SK-MEL-5 melanoma it was -99.1% [100 µM] (active); in the experiment on UACC-62 melanoma it was -95.2% [100 µM] (active); in the experiment with LOX IMVI melanoma, -100% [100 µM] (active). In addition, the growth in the experiment with SK-MEL-28 melanoma is -92.1% [100 µM] (active).
With `CCN(CC)c1ccc2cc(C(Nc3ccc(Br)c(C(F)(F)F)c3)c3nnnn3C(C)(C)C)c(=O)oc2c1` (stereo not given), the growth with DU-145 prostate is 103%; in the experiment on K-562 leukemia it was 88.2%; with MALME-3M melanoma, 88%; with MDA-MB-231 breast, 86.9%; with RXF 393 renal, 82.9%; in the experiment on SF-268 CNS it was 85.3%. The growth in the experiment with SF-295 CNS was 103%; in the experiment with SF-539 CNS, 101%; in the experiment with UACC-257 melanoma it was 93.3%; in the experiment on HCT-15 colon it was 94.8%; in the experiment with HT29 colon it was 85.9%; in the experiment with SNB-75 CNS it was 67.7%. Further, the growth in the experiment with SNB-19 CNS is 86.1%; in the experiment on U251 CNS it was 86.6%; with PC-3 prostate, 79.7%; in the experiment on SK-MEL-5 melanoma, 84.7%; with UACC-62 melanoma, 88.8%; with LOX IMVI melanoma it was 98%. The growth with SK-MEL-28 melanoma was 104%.
Turning to `Cc1ncc(C(=O)Nc2ccc(CN3CCN(C)CC3)c(C(F)(F)F)c2)cc1C#Cc1c(N)ncc2ccc(C#N)cc12`, the growth is 27.7% in the experiment on DU-145 prostate; 4.11% (active) in the experiment with K-562 leukemia; -34.3% (active) with MALME-3M melanoma; -12.5% (active) in the experiment with MDA-MB-231 breast; -45% (active) in the experiment on RXF 393 renal; 42.1% with SF-268 CNS. In addition, the growth in the experiment with SF-295 CNS is 74.4%; with SF-539 CNS, 48.4%; with UACC-257 melanoma, -1.39% (active); in the experiment with HCT-15 colon, 28%; with HT29 colon, 11.9%; in the experiment with SNB-75 CNS, 56.4%. Besides, the growth was 77.5% in the experiment with SNB-19 CNS; 68.5% with U251 CNS; 48.7% in the experiment with PC-3 prostate; 16.2% in the experiment with SK-MEL-5 melanoma; 22.5% in the experiment on UACC-62 melanoma; -62.4% (active) in the experiment with LOX IMVI melanoma. Also, the growth in the experiment on SK-MEL-28 melanoma is 23.7%.
As for `Clc1ccc(/C=N/Nc2nc3ccccc3s2)c(Cl)c1`, the growth in the experiment with DU-145 prostate was 97.9%; with K-562 leukemia, 91%; in the experiment on MALME-3M melanoma it was 79.6%; with RXF 393 renal, 114%; with SF-268 CNS it was 85.4%; in the experiment with SF-295 CNS, 97.5%. For the same compound, the growth with SF-539 CNS was 100%; in the experiment with UACC-257 melanoma it was 93.5%; in the experiment with M14 melanoma, 121%; with HCT-15 colon, 85%; with HT29 colon, 84.1%; with SNB-75 CNS, 84.3%. For the same compound, the growth in the experiment on SNB-19 CNS was 103%; in the experiment with U251 CNS, 76.3%; in the experiment on PC-3 prostate, 79.5%; with SK-MEL-5 melanoma, 98.4%; in the experiment on UACC-62 melanoma it was 103%; with LOX IMVI melanoma it was 84.7%. The growth in the experiment with SK-MEL-28 melanoma was 114%.
Take `C[C@@H]1C[C@H]2C(=O)O[C@@H](C)[C@H](NC(=O)[C@H](Cc3cc(F)cc(F)c3)NC(=O)Nc3ccc(Cl)cc3F)C(=O)N3C[C@H](O)C[C@H]3C(=O)N3CCN(C)C[C@H]3C(=O)N[C@@H](C)C(=O)N2C1`: the growth in the experiment on DU-145 prostate is 41.3%; with K-562 leukemia, 27.7%; in the experiment with MALME-3M melanoma, 45.4%; in the experiment on MDA-MB-231 breast, 27.9%; in the experiment on RXF 393 renal, 88.1%; in the experiment on SF-268 CNS, 29.1%. The growth is 38.9% in the experiment with SF-295 CNS; 51.3% in the experiment with SF-539 CNS; 19.8% in the experiment on UACC-257 melanoma; 107% in the experiment on HCT-15 colon; 32.5% in the experiment on HT29 colon; 22.8% with SNB-75 CNS. Further, the growth with SNB-19 CNS is 20.3%; in the experiment with U251 CNS, 21.1%; in the experiment with PC-3 prostate it was 18.1%; in the experiment on SK-MEL-5 melanoma it was 64.6%; in the experiment on UACC-62 melanoma, 31.1%; with LOX IMVI melanoma, 43.4%. For the same compound, the growth with SK-MEL-28 melanoma was 41.3%.
On to `Cn1cc(-c2nnc(-c3cn(C)c4ncc(Br)cc34)o2)c2ccccc21`, for which the growth in the experiment on DU-145 prostate is 103%; in the experiment with K-562 leukemia, 49.1%; in the experiment with MALME-3M melanoma, 75.2%; in the experiment with MDA-MB-231 breast it was 75.3%; with RXF 393 renal, 70.8%; with SF-268 CNS it was 89.1%. The growth in the experiment on SF-295 CNS was 89.3%; in the experiment on SF-539 CNS, 92.1%; in the experiment with UACC-257 melanoma, 98.5%; with HCT-15 colon, 53.3%; with HT29 colon, 87.7%; in the experiment with SNB-75 CNS, 65.8%. In addition, the growth in the experiment with SNB-19 CNS was 87.6%; in the experiment with U251 CNS it was 94.3%; with PC-3 prostate it was 77.2%; in the experiment on SK-MEL-5 melanoma, 80.1%; in the experiment on UACC-62 melanoma, 70.8%; with LOX IMVI melanoma it was 92.3%. The growth with SK-MEL-28 melanoma is 91.7%.
With `O=C1NC(=O)c2cc([N+](=O)[O-])cc3cccc1c23`, the growth with DU-145 prostate was 106%; with K-562 leukemia, 131%; in the experiment with MALME-3M melanoma it was 107%; in the experiment on MDA-MB-231 breast, 100%; with RXF 393 renal, 98.2%; in the experiment on SF-268 CNS it was 98%. In addition, the growth in the experiment with SF-295 CNS was 114%; with SF-539 CNS, 105%; in the experiment with UACC-257 melanoma, 76.7%; with HCT-15 colon, 95.2%; with HT29 colon, 102%; in the experiment on SNB-75 CNS, 90.2%. The growth with SNB-19 CNS is 100%; in the experiment on U251 CNS, 82.3%; with PC-3 prostate it was 78.8%; in the experiment with SK-MEL-5 melanoma it was 101%; with UACC-62 melanoma it was 87%; in the experiment on SK-MEL-28 melanoma, 108%.
Take `Cc1nn(-c2ccccc2)c(N2CCOCC2)c1-c1nc2ccc([N+](=O)[O-])cc2[nH]1`: the growth with DU-145 prostate is 98.4%; in the experiment on K-562 leukemia, 88.4%; in the experiment on MALME-3M melanoma, 105%; in the experiment with MDA-MB-231 breast, 109%; in the experiment on RXF 393 renal it was 113%; in the experiment with SF-268 CNS it was 89.7%. The growth in the experiment on SF-295 CNS is 99.8%; in the experiment on SF-539 CNS, 109%; in the experiment with UACC-257 melanoma, 106%; in the experiment on HT29 colon it was 113%; in the experiment with SNB-75 CNS, 95.7%; in the experiment on SNB-19 CNS, 103%. In addition, the growth with U251 CNS is 102%; in the experiment on PC-3 prostate it was 112%; in the experiment on SK-MEL-5 melanoma it was 95.7%; in the experiment with UACC-62 melanoma, 83.4%; in the experiment with LOX IMVI melanoma it was 92.1%; in the experiment with SK-MEL-28 melanoma, 102%.

Source of the values: PubChem BioAssay (NCI).
